Assay results published in PubChem BioAssay (Tox21).
Results filed as inconclusive are left out. Calls of active or inactive are those of the source. Unless noted, calls follow the shape of the dose curve; as a rule, active = well fitted curve in the direction sought with a large enough effect in the repeat runs; inconclusive = weak or mixed curves; inactive = flat fitted curve, though single readings scatter.

Columns and labels:
[1] = qHTS assay to test for compound auto fluorescence at 535 nm (green) in HEK293 cells (AID 720680)
[2] = qHTS assay to test for compound auto fluorescence at 460 nm (blue) in HEK293 cell free culture (AID 720681)
Method in brief: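 Blue fluorescence (Ex 405/Em 460 nm, triamterene-equivalent) was read immediately after pin transfer of compound or DMSO into medium (DMEM, 10% FBS) without cells.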

[3] = qHTS assay to test for compound auto fluorescence at 535 nm (green) in HEK293 cell free culture (AID 720682)
Method in brief: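 Green-label autofluorescence (485 nm excitation, 535 nm emission) measured on compound added to cell-free culture medium (DMEM, 10% FBS). Output is expressed relative to fluorescein.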

[4] = qHTS assay to test for compound auto fluorescence at 590 nm (red) in HEK293 cell free culture (AID 720683)
Method in brief: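 Red-channel autofluorescence of compounds in culture medium (DMEM, 10% FBS), no cells, measured at 540/590 nm. Rose Bengal sodium is the reference fluorophore for equivalence.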

[5] = qHTS assay to test for compound auto fluorescence at 590 nm (red) in HepG2 cell free culture (AID 720684)
Method in brief: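 Steps: dispense MEM/10% FBS medium, no cells; pin compound or DMSO vehicle; read red channel, Ex/Em 540/590 nm. Output given as Rose Bengal sodium equivalents.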

[6] = qHTS assay to test for compound auto fluorescence at 460 nm (blue) in HepG2 cell free culture (AID 720685)
Method in brief: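 Compound (23 nL) or DMSO pinned into cell-free MEM with 10% FBS; blue fluorescence read at 405/460 nm excitation/emission, expressed as auto-fluorescence equivalency to triamterene.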

[7] = qHTS assay to test for compound auto fluorescence at 535 nm (green) in HepG2 cell free culture (AID 720686)
[8] = qHTS assay to test for compound auto fluorescence at 460 nm (blue) in HepG2 cells (AID 720687)
Method in brief: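 Blue-channel autofluorescence (Ex/Em 405/460 nm, triamterene-equivalent) was measured after 1 hr compound exposure at 37 C, 5% CO2. Cells were HepG2, plated overnight at 37 C in MEM plus 10% FBS.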

[9] = molecular target: Glucocorticoid receptor (Homo sapiens) (UniProt P04150); assay: qHTS assay to identify small molecule agonists of the glucocorticoid receptor (GR) signaling pathway (AID 720691; active = well fitted activation curve with a large enough effect in the signal ratio in the repeat runs, not every such curve was filed as active; the % refers to the signal ratio)
Method in brief: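 Agonist mode in a HeLa line carrying a GRE-controlled beta-lactamase reporter. Compounds act for 18 h at 37 C before a 2 h room-temperature FRET substrate step and fluorescence reading.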
% is scaled to controls: 0 for no effect and ±100 for the full control effect.

Glucocorticoid receptor (Homo sapiens), sequence (P04150 whole entry, looked up): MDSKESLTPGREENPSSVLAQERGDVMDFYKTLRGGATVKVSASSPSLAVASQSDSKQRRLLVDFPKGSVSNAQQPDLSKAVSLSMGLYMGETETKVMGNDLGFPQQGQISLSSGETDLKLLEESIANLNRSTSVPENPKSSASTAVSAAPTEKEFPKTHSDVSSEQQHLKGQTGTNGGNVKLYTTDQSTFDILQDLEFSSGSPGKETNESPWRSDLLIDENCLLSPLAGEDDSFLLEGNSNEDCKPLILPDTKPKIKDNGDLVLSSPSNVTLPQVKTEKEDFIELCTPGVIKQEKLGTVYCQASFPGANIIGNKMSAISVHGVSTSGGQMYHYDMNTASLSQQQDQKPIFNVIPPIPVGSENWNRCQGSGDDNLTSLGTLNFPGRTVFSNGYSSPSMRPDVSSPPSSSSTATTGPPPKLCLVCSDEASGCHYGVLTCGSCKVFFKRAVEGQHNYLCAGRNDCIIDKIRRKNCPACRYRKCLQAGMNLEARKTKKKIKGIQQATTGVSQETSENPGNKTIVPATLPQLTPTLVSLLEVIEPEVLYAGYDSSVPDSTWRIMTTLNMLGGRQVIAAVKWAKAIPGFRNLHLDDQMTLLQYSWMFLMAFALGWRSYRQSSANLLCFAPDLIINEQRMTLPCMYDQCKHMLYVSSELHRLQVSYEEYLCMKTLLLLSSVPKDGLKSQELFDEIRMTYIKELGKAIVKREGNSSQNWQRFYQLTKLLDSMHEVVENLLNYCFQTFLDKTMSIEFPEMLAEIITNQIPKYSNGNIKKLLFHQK

OCCSCSCCO
inactive: outcome [1] | outcome [2] | outcome [3] | outcome [4] | outcome [5] | outcome [6] | outcome [7] | outcome [8]

COc1cc(OC)nc(Oc2cccc(Oc3nc(OC)cc(OC)n3)c2C(=O)O)n1
inactive: outcome [1] | outcome [2] | outcome [3] | outcome [4] | outcome [5] | outcome [6] | outcome [7] | outcome [8]

OC(c1ccc(F)cc1)(c1cncnc1)c1ccccc1Cl (stereo not given)
inactive: outcome [1] | outcome [2] | outcome [3] | outcome [4] | outcome [5] | outcome [6] | outcome [7] | outcome [8] | outcome [9]

N#CCCC#N
inactive: outcome [1] | outcome [2] | outcome [3] | outcome [4] | outcome [5] | outcome [6] | outcome [7] | outcome [8]

C#C[C@]1(O)C=C[C@H]2[C@@H]3CCC4=CC(=O)CC[C@@H]4[C@H]3CC[C@@]21CC
inactive: outcome [1] | outcome [2] | outcome [3] | outcome [4] | outcome [5] | outcome [6] | outcome [7] | outcome [8] | outcome [9]

COP(=S)(OC)Oc1ccc(S(N)(=O)=O)cc1
inactive: outcome [1] | outcome [2] | outcome [3] | outcome [4] | outcome [5] | outcome [6] | outcome [7] | outcome [8]

CN1CCN(C(=O)O[C@H]2c3nccnc3C(=O)N2c2ccc(Cl)cn2)CC1
inactive: outcome [1] | outcome [2] | outcome [3] | outcome [4] | outcome [5] | outcome [6] | outcome [7] | outcome [8]

OC(c1ccccc1)(c1ccccc1)C1CCNCC1
inactive: fluorescence, % of fluorescein [1] 0.0137% [at 18.6 µM] | fluorescence, % of fluorescent control [2] 0.0014% [at 18.6 µM] | activity change [3] 0.0163% [at 18.6 µM] | fluorescence, % of fluorescent control [4] 0.068% [at 18.6 µM] | fluorescence, % of Rose Bengal [5] -0.191% [at 18.6 µM] | fluorescence, % of fluorescent control [6] -0.0381% [at 18.6 µM] | fluorescence, % of fluorescein control [7] -0.0573% [at 18.6 µM] | fluorescence, % of fluorescent control [8] 0.186% [at 18.6 µM] | outcome [9]

CC(N)=S
inactive: outcome [1] | outcome [2] | outcome [3] | outcome [4] | outcome [5] | outcome [6] | outcome [7] | outcome [8]

CCC(=O)c1ccccc1
inactive: outcome [1] | outcome [2] | outcome [3] | outcome [4] | outcome [5] | outcome [6] | outcome [7] | outcome [8]

CC(C)(C)NCC(O)c1cc(Cl)c(N)c(Cl)c1 (stereo not given)
inactive: outcome [1] | outcome [2] | outcome [3] | outcome [4] | outcome [5] | outcome [6] | outcome [7] | outcome [8]

CC(C1CC1)C(O)(Cn1cncn1)c1ccc(Cl)cc1 (stereo not given)
inactive: outcome [1] | outcome [2] | outcome [3] | outcome [4] | outcome [5] | outcome [6] | outcome [7] | outcome [8]

NC(=O)c1cc([N+](=O)[O-])cc([N+](=O)[O-])c1
inactive: outcome [1] | outcome [2] | outcome [3] | outcome [4] | outcome [5] | outcome [6] | outcome [7] | outcome [8]

O=C(Nc1ccccc1)N(Cc1ccc(Cl)cc1)C1CCCC1
inactive: outcome [1] | outcome [2] | outcome [3] | outcome [4] | outcome [5] | outcome [6] | outcome [7] | outcome [8] | outcome [9]

CCCSP(=O)(OCC)Oc1ccc(Br)cc1Cl (stereo not given)
inactive: outcome [1] | outcome [2] | outcome [3] | outcome [4] | outcome [5] | outcome [6] | outcome [7] | outcome [8]

CC(Oc1ccc(Oc2ncc(C(F)(F)F)cc2Cl)cc1)C(=O)O (stereo not given)
inactive: outcome [1] | outcome [2] | outcome [3] | outcome [4] | outcome [5] | outcome [6] | outcome [7] | outcome [8] | outcome [9]

Nc1c(Br)cc([N+](=O)[O-])cc1[N+](=O)[O-]
inactive: outcome [1] | outcome [2] | outcome [3] | outcome [4] | outcome [5] | outcome [6] | outcome [7] | outcome [8]

CCCCOC(=O)[C@@H](C)Oc1ccc(Oc2ccc(C#N)cc2F)cc1
inactive: outcome [1] | outcome [2] | outcome [3] | outcome [4] | outcome [5] | outcome [6] | outcome [7] | outcome [8] | outcome [9]

CCCSC(=O)N(CCC)CCC
inactive: outcome [1] | outcome [2] | outcome [3] | outcome [4] | outcome [5] | outcome [6] | outcome [7] | outcome [8] | outcome [9]

O=[N+]([O-])c1cc(Cl)c(Cl)c(Cl)c1
inactive: outcome [1] | outcome [2] | outcome [3] | outcome [4] | outcome [5] | outcome [6] | outcome [7] | outcome [8]

NC(=O)O
inactive: outcome [1] | outcome [2] | outcome [3] | outcome [4] | outcome [5] | outcome [6] | outcome [7] | outcome [8]

C[C@@H]1CN(C2CCC(C#N)(c3ccc(F)cc3)CC2)CC[C@]1(C(=O)O)c1ccccc1 (stereo not given in full)
inactive: fluorescence, % of fluorescein [1] 0.0038% [at 18.6 µM] | fluorescence, % of fluorescent control [2] -0.0038% [at 18.6 µM] | activity change [3] -0.0185% [at 18.6 µM] | fluorescence, % of fluorescent control [4] 0.238% [at 18.6 µM] | fluorescence, % of Rose Bengal [5] -0.17% [at 18.6 µM] | fluorescence, % of fluorescent control [6] -0.0833% [at 18.6 µM] | fluorescence, % of fluorescein control [7] 0.0942% [at 18.6 µM] | fluorescence, % of fluorescent control [8] -0.0325% [at 18.6 µM] | outcome [9]

O=C1OC(c2ccc(O)c(S(=O)(=O)O)c2)(c2ccc(O)c(S(=O)(=O)O)c2)c2c(Br)c(Br)c(Br)c(Br)c21
inactive: outcome [1] | outcome [2] | outcome [3] | outcome [4] | outcome [5] | outcome [6] | outcome [7] | outcome [8] | outcome [9]

COc1cc2c(cc1OC)[C@@]13CCN4CC5=CCO[C@H]6CC(=O)N2[C@H]1[C@H]6[C@H]5C[C@H]43
inactive: outcome [1] | outcome [2] | outcome [3] | outcome [4] | outcome [5] | outcome [6] | outcome [7] | outcome [8]

N#Cc1c(Cl)cccc1Cl
inactive: outcome [1] | outcome [2] | outcome [3] | outcome [4] | outcome [5] | outcome [6] | outcome [7] | outcome [8] | outcome [9]

CCCCOC(=O)c1ccccc1C(=O)O
inactive: outcome [1] | outcome [2] | outcome [3] | outcome [4] | outcome [5] | outcome [6] | outcome [7] | outcome [8]

C[N+](C)=CCl
inactive: outcome [1] | outcome [2] | outcome [3] | outcome [4] | outcome [5] | outcome [6] | outcome [7] | outcome [8] | outcome [9]

O=[N+]([O-])c1cccc(O)c1
inactive: outcome [1] | outcome [2] | outcome [3] | outcome [4] | outcome [5] | outcome [6] | outcome [7] | outcome [8]
